# The supplement of paper PMC10681739
# Molecular target: RUNX1 (UniProt Q01196)
# Test: TF binding intensity (PBM fluorescence), negative control probe (arbitrary fluorescence units); higher = stronger binding
# Experimental: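 gcPBM negative-control 36-bp genomic probes lacking TF binding sites. Each was incubated with recombinant human ETS1 or RUNX1 alone and detected by antibody fluorescence. Values are medians over replicate spots (4 spots for the ETS1-RUNX1 arrays, 3 for the ETS1-ETS1 array). The probes sit in constant array flanks that are not printed.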
# RUNX1, sequence (Q01196 whole entry): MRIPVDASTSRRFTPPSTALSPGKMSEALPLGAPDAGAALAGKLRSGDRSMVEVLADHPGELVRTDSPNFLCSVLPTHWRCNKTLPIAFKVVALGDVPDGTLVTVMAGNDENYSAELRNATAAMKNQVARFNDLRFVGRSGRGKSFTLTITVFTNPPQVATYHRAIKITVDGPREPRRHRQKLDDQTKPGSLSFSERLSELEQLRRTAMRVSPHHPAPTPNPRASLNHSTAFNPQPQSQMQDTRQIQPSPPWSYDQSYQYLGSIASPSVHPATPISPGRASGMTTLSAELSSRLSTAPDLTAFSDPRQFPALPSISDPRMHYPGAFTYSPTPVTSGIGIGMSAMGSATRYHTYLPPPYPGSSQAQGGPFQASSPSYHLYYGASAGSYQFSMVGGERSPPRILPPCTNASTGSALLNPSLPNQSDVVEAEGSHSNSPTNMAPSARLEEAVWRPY
row,Sequence,TF binding intensity
1,GAAGGGGTTTCAGGACGGAAGCAAACACATATTCAA (protein concentration 2 nM),912
2,CTGATTCACTGCCCTCTTCCGCTCTGAGGCGTCGCC (protein concentration 2 nM),1030
3,GCGTACACCTGCCGCCGGAAGAAGAGCGACGGTCGC (protein concentration 2 nM),909
4,TGGGCGGGGAGAGGACGGAAGGAGTAGGCTTCGGGA (protein concentration 2 nM),1020
5,TCTCCGCGCATTTTATTTCCGGTTCTGAGGACGCCG (protein concentration 2 nM),1040
